Measured values from the supplement of paper PMC12669032.
Unmarked numbers belong to inactive results.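 The calls were made as follows: active = AUC reduced over 20% with Padj below 0.05 in at least 2 of 3 replicates; inactive = otherwise.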

Each compound was assayed on Bacteroides clarus (assay: growth AUC relative to DMSO control (median of replicates) (fraction); higher = more growth (less inhibition), active = hit call of the paper). Settings: 20 µM; 24 h.
In short: (§1)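 OD600 was recorded every hour for 24 h in anaerobic monocultures of gut bacteria kept at 37 °C in mGAM, seeded at OD600 0.05 and given 20 µM compound in 1% DMSO. The area under each growth curve was scaled to the plate median of solvent-only wells, or to row and column medians for the industrial chemical plate. Before this step, the minimum OD was set to 0. Reported values are medians of three biological replicates run on separate days.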

Structure (SMILES)	growth AUC
Clc1ccc(Cl)cc1	0.989
C#CC(C)(C)NC(=O)c1cc(Cl)cc(Cl)c1	0.949
CC1CCCCC1NC(=O)Nc1ccccc1 (mixture of isomers)	0.967
Cc1ccc(N=CN(C)C=Nc2ccc(C)cc2C)c(C)c1	1.06
CC(C)N1C(=O)c2ccccc2NS1(=O)=O	0.999
CC1(C)CC/C(=C\c2ccc(Cl)cc2)C1(O)Cn1cncn1 (stereo not drawn)	0.983
CCCN(CCCl)c1c([N+](=O)[O-])cc(C(F)(F)F)cc1[N+](=O)[O-]	0.95
COC(=O)Nc1nc2ccccc2[nH]1	0.991
Cc1cc(C(F)(C(F)(F)F)C(F)(F)F)ccc1NC(=O)c1cccc(I)c1C(=O)NC(C)(C)CS(C)(=O)=O	1.2
CC(C)OC(=O)Nc1cccc(Cl)c1	0.985
c1coc(-c2nc3ccccc3[nH]2)c1	1
COC(=O)c1ccccc1S(=O)(=O)NC(=O)Nc1nc(C)nc(OC)n1	0.982
Nc1cc(Cl)ccc1Cl	1.05
CCSCc1ccccc1OC(=O)NC	0.972
COP(=S)(OC)Oc1ccc([N+](=O)[O-])c(C)c1	0.968
CCOC(=O)/C=C(C)/C=C/C[C@@H](C)CCCC(C)C	1.03
COc1nn(CSP(=S)(OC)OC)c(=O)s1	1.02
CCCCOCN(C(=O)CCl)c1c(CC)cccc1CC	0.955
COc1ccc(C(c2ccc(OC)cc2)C(Cl)(Cl)Cl)cc1	0.849
CNC(=O)/C(=N/OC)c1ccccc1Oc1ccccc1	0.972

Structure (SMILES)	growth AUC
O=C(O)c1ccc(=O)[nH]c1	1.01
c1ccc2c(c1)ccc1c3ccccc3sc21	0.987
CC1(C)C(/C=C(\Cl)C(F)(F)F)C1C(=O)OC(C#N)c1cccc(Oc2ccccc2)c1 (stereo not drawn)	1.02
CNC(=O)Oc1cc(C)cc(C(C)C)c1	0.982
CCOP(=S)(OCC)Oc1cc(Cl)c(SC)cc1Cl	0.979
O=[N+]([O-])C(Br)(CO)CO	1.01
Cc1c(F)c(F)c(COC(=O)[C@@H]2[C@H](/C=C(\Cl)C(F)(F)F)C2(C)C)c(F)c1F (mixture of isomers)	0.993
COP(=S)(OC)Oc1ccc(S(C)=O)c(C)c1 (stereo not drawn)	1.01
CCNc1nc(NCC)nc(SC)n1	1.02
CC(C)N(C(=O)SCC(Cl)=C(Cl)Cl)C(C)C	1.02
CCOP(=S)(OCC)Oc1ccc([N+](=O)[O-])cc1	1
CC(C)[C@@H](Nc1ccc(C(F)(F)F)cc1Cl)C(=O)OC(C#N)c1cccc(Oc2ccccc2)c1 (stereo partly drawn)	1.04
Fc1ccc(C2(Cn3cncn3)OC2c2ccccc2Cl)cc1 (stereo not drawn)	0.93
CCCC1COC(Cn2cncn2)(c2ccc(Cl)cc2Cl)O1 (stereo not drawn)	0.912
CCOC(=O)C(O)(c1ccc(Cl)cc1)c1ccc(Cl)cc1	0.78 (active)
CC#Cc1cc(C)nc(Nc2ccccc2)n1	0.991
CC(C)N(Cc1ccccc1)C(=O)C(C)(C)C	0.976
O=c1oc2ccccc2c(O)c1C1CC(c2ccc(-c3ccc(Br)cc3)cc2)Cc2ccccc21 (stereo not drawn)	0.335 (active)
C[N+](C)(C)CCCl.[Cl-]	1.03

These compounds were tested on Bacteroides dorei in the same assay as above. Settings: 20 µM; 24 h.
In short: as §1

Structure (SMILES)	growth AUC
Clc1ccc(Cl)cc1	0.899
C#CC(C)(C)NC(=O)c1cc(Cl)cc(Cl)c1	0.956
CC1CCCCC1NC(=O)Nc1ccccc1 (mixture of isomers)	0.993
Cc1ccc(N=CN(C)C=Nc2ccc(C)cc2C)c(C)c1	0.983
CC(C)N1C(=O)c2ccccc2NS1(=O)=O	0.946
CC1(C)CC/C(=C\c2ccc(Cl)cc2)C1(O)Cn1cncn1 (stereo not drawn)	0.965
CCCN(CCCl)c1c([N+](=O)[O-])cc(C(F)(F)F)cc1[N+](=O)[O-]	0.94
COC(=O)Nc1nc2ccccc2[nH]1	1.01
Cc1cc(C(F)(C(F)(F)F)C(F)(F)F)ccc1NC(=O)c1cccc(I)c1C(=O)NC(C)(C)CS(C)(=O)=O	1
CC(C)OC(=O)Nc1cccc(Cl)c1	0.948
c1coc(-c2nc3ccccc3[nH]2)c1	0.919
COC(=O)c1ccccc1S(=O)(=O)NC(=O)Nc1nc(C)nc(OC)n1	1.01
Nc1cc(Cl)ccc1Cl	1.04
CCSCc1ccccc1OC(=O)NC	0.995
COP(=S)(OC)Oc1ccc([N+](=O)[O-])c(C)c1	0.984
CCOC(=O)/C=C(C)/C=C/C[C@@H](C)CCCC(C)C	1.01
COc1nn(CSP(=S)(OC)OC)c(=O)s1	0.992
CCCCOCN(C(=O)CCl)c1c(CC)cccc1CC	0.944
COc1ccc(C(c2ccc(OC)cc2)C(Cl)(Cl)Cl)cc1	0.926
CNC(=O)/C(=N/OC)c1ccccc1Oc1ccccc1	0.982

Structure (SMILES)	growth AUC
O=C(O)c1ccc(=O)[nH]c1	1.02
c1ccc2c(c1)ccc1c3ccccc3sc21	0.969
CC1(C)C(/C=C(\Cl)C(F)(F)F)C1C(=O)OC(C#N)c1cccc(Oc2ccccc2)c1 (stereo not drawn)	1.01
CNC(=O)Oc1cc(C)cc(C(C)C)c1	0.973
CCOP(=S)(OCC)Oc1cc(Cl)c(SC)cc1Cl	0.999
O=[N+]([O-])C(Br)(CO)CO	1.03
Cc1c(F)c(F)c(COC(=O)[C@@H]2[C@H](/C=C(\Cl)C(F)(F)F)C2(C)C)c(F)c1F (mixture of isomers)	0.935
COP(=S)(OC)Oc1ccc(S(C)=O)c(C)c1 (stereo not drawn)	1.03
CCNc1nc(NCC)nc(SC)n1	0.994
CC(C)N(C(=O)SCC(Cl)=C(Cl)Cl)C(C)C	0.955
CCOP(=S)(OCC)Oc1ccc([N+](=O)[O-])cc1	1.02
CC(C)[C@@H](Nc1ccc(C(F)(F)F)cc1Cl)C(=O)OC(C#N)c1cccc(Oc2ccccc2)c1 (stereo partly drawn)	1.04
Fc1ccc(C2(Cn3cncn3)OC2c2ccccc2Cl)cc1 (stereo not drawn)	0.956
CCCC1COC(Cn2cncn2)(c2ccc(Cl)cc2Cl)O1 (stereo not drawn)	0.945
CCOC(=O)C(O)(c1ccc(Cl)cc1)c1ccc(Cl)cc1	0.951
CC#Cc1cc(C)nc(Nc2ccccc2)n1	0.941
CC(C)N(Cc1ccccc1)C(=O)C(C)(C)C	0.936
O=c1oc2ccccc2c(O)c1C1CC(c2ccc(-c3ccc(Br)cc3)cc2)Cc2ccccc21 (stereo not drawn)	0.89
C[N+](C)(C)CCCl.[Cl-]	0.983
